# PubChem BioAssay (NCATS)
# Values joined by “and” are separate entries in the source; they are usually repeats but may differ in a detail not shown here. Equal entries are not always repeated. Records with an inconclusive call do not appear. A call without a number means that no potency is given here. Values without a mark were called inactive. Active and inactive are the calls of the source. Calls come from the whole dose curve; as a rule, active = well fitted curve in the direction sought with a large enough effect; inconclusive = small, poorly fitted or top-dose-only effect, or another doubt; inactive = no such curve, though single readings can be large; an effect the other way counts as inactive or inconclusive. Where a SMILES comes first, the peptide text is derived from it. [ ]: non-standard residue; d: D form. ξ: configuration not given here. dPhe(4-Cl) = N[C@H](Cc1ccc(Cl)cc1)C(=O)O; d2Nal = N[C@H](Cc1ccc2ccccc2c1)C(=O)O; ξPhe(βξ-Me) = CC(c1ccccc1)C(N)C(=O)O; dCit = NC(=O)NCCC[C@@H](N)C(=O)O; d3Pal = N[C@H](Cc1cccnc1)C(=O)O; ξLac(3-iPr) = CC(C)CC(O)C(=O)O; NMeV = CN[CH](C(=O)O)C(C)C; GABA = NCCCC(=O)O; βAla = NCCC(=O)O
# Key:
# [1] = biological target: Calcium and integrin-binding protein 1 (Homo sapiens) (UniProt Q99828); assay: Primary qHTS for Identification of Calcium Integrin Binding Protein 1 (CIB1) Competitor (AID 1508620);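 note: GST tagged CIB1 binding a fluorescein labelled alphaIIb integrin peptide tracer; top concentration of the series differs between compounds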
# Procedure, shortened: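 CIB1-GST (1 uM final) and compound incubated 15 min at room temperature before adding FITC-alphaIIb peptide tracer (100 nM final). Competition for binding read by fluorescence polarization (ex 480, em 540) after another 15 min at room temperature.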
# [2] = Primary qHTS for inhibitors of nuclear receptor binding SET domain protein 2 (NSD2) in an isogenic RCH-ACV NSD2 p.E1099K mutant (9B) (AID 1645876); note: nearly all actives have a fitted effect of over 70% in size; note: potency is the fitted concentration of half-maximal effect
# [3] = Primary qHTS for inhibitors of nuclear receptor binding SET domain protein 2 (NSD2) in an RCH-ACV wild type WT cells (2C) (AID 1645877); note: nearly all actives have a fitted effect of over 70% in size; note: potency is the fitted concentration of half-maximal effect
# Chain of Calcium and integrin-binding protein 1 (Homo sapiens) (Q99828 whole entry, looked up): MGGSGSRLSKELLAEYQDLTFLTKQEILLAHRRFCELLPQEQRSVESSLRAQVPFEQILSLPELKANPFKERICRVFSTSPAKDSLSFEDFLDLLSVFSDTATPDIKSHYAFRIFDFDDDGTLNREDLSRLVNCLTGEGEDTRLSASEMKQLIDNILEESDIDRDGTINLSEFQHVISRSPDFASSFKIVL
smiles,measurement,setting,value
CCC(C)/C=C(C)/C=C/c1cc2c(cn1)C(=O)C(C)(OC(C)=O)C(O)=C2Cl (stereo not drawn),Potency,[1],inactive
same,Potency,[2],inactive
CC1=C2C(O)C(=O)OC(c3ccoc3)C2(C)CCC1O (stereo not drawn),Potency,[1],inactive
same,Potency,[2],inactive
C=C1C[C@]23C[C@H]1CC[C@H]2C1=C[C@H]2OC(=O)[C@@](C)([C@H]1[C@@H]3C(=O)O)[C@H]2O,Potency,[1],inactive
same,Potency,[2],inactive
same,Potency,[3],inactive
C=CC[C@]12C[C@@H](OC)C(=O)C(OC)=C1O[C@@H](c1cc(OC)c3c(c1)OCO3)[C@@H]2C,Potency,[1],inactive
same,Potency,[2],inactive
same,Potency,[3],inactive
C/C=C1\[C@H](O[C@@H]2O[C@H](CO)[C@@H](O)[C@H](O)[C@H]2O)OC=C2C(=O)OCCc3ccc(O)c(c3)Oc3ccc(cc3)CCOC(=O)C[C@H]21,Potency,[1],inactive
same,Potency,[2],inactive
C=CC1(C)CC(OC(=O)/C(C)=C\COC(C)=O)C(C(=C)C(=O)O)C(O)C1C(=C)CO (stereo not drawn),Potency,[1],inactive
same,Potency,[2],inactive
same,Potency,[3],inactive
CC(C)CNCc1ccc(-c2ccccc2S(=O)(=O)N2CCCC2)cc1,Potency,[1],inactive
same,Potency,[2],inactive
O=C(O)c1ccc(OC2OC(CO)C(O)C(O)C2O)cc1 (stereo not drawn),Potency,[1],inactive
same,Potency,[2],inactive
same,Potency,[3],inactive
C[C@H]1CC[C@@H]2N(C1)C[C@@H]1[C@H]([C@@H](O)[C@H](O)[C@]3(O)[C@H]1C[C@@]14OC5(O)[C@@H](C[C@@H](O)[C@@H]31)[C@]4(C)CC[C@@H]5O)[C@]2(C)O,Potency,[1],inactive
same,Potency,[2],inactive
same,Potency,[3],inactive
CC[C@H]1OC(=O)[C@](C)(F)C(=O)[C@H](C)[C@@H](O[C@@H]2O[C@H](C)C[C@H](N(C)C)[C@H]2O)[C@](C)(OC)C[C@@H](C)C(=O)[C@@H](C)[C@H]2N(CCCCn3cc(-c4cccc(N)c4)nn3)C(=O)O[C@]12C,Potency,[1],inactive
same,Potency,[2],20.5 µM (active)
CC/C=C\CC1C(=O)C=CC1(CCCCCCCC(=O)O)OC(C)=O (stereo not drawn),Potency,[1],inactive
same,Potency,[2],inactive
C[C@@H]1O[C@@H](O[C@H]2[C@H](O[C@H]3[C@H](O[C@H]4CC[C@@]5(C)C(CC[C@]6(C)C5CC=C5[C@@H]7CC(C)(C)CC[C@]7(C(=O)O[C@@H]7O[C@H](CO)[C@@H](O[C@@H]8O[C@@H](C)[C@H](O)[C@@H](O)[C@H]8O)[C@H](O)[C@H]7O)CC[C@]56C)C4(C)C)OC[C@H](O)[C@@H]3O)O[C@H](CO)[C@@H](O)[C@@H]2O)[C@H](O)[C@H](O)[C@H]1O (stereo partly drawn),"activity change, negative = inhibition",[1],-0.624% [at 12.4 µM]
same,"activity change, negative = viability loss",[2],-8.33% [at 9.23 µM]
CCOc1ccc(S(=O)(=O)n2c(C)nc3ccccc32)cc1,Potency,[1],inactive
same,Potency,[2],8.93 µM (active)
COc1c2cc(c(O)c1OC)-c1cc(ccc1O)CCC(O)CCCC2 (stereo not drawn),Potency,[1],inactive
same,Potency,[2],inactive
C[C@@H]1[C@H]2[C@H](O[C@@H]3O[C@H](CO)[C@@H](O)[C@H](O)[C@H]3O)OC=C(C(=O)O)[C@H]2C[C@@H]1O,Potency,[1],inactive
same,Potency,[2],inactive
same,Potency,[3],inactive
C=C1CC[C@@H]2[C@@](C)(CO[C@@H]3O[C@H](CO)C(O)[C@H](O)C3O)[C@H](O)CC[C@@]2(C)[C@@H]1CC/C(C)=C/CO (stereo partly drawn),Potency,[1],inactive
same,"activity change, negative = viability loss",[2],3.18% [at 9.23 µM]
same,"activity change, negative = cell killing",[3],-1.61% [at 9.23 µM]
CC1(C)CCC[C@]2(C)[C@H]3CC(=O)O[C@]3(C)CC[C@@H]12,Potency,[1],inactive
same,Potency,[2],inactive
[N-]=[N+]=N[C@]1(CO)O[C@@H](n2ccc(=O)[nH]c2=O)[C@@H](O)[C@@H]1O,Potency,[1],inactive
same,Potency,[2],inactive
same,Potency,[3],inactive
C[C@H](NC(c1cccc2[nH]c(=O)c(=O)[nH]c12)P(=O)(O)O)c1ccc(Br)cc1 (stereo partly drawn),Potency,[1],inactive
same,Potency,[2],inactive
same,Potency,[3],inactive
CC(C)CC(=O)O[C@@H]1OC=C(CO[C@@H]2O[C@H](CO)[C@@H](O)[C@H](O)[C@H]2O)[C@H]2[C@@H]3O[C@H]3[C@@](O)(CO)[C@@H]12,Potency,[1],inactive
same,Potency,[2],inactive
same,Potency,[3],inactive
C[C@@H]1CCC/C=C/[C@H]2CC(=O)C[C@@H]2[C@@H](O)/C=C/C(=O)O1,Potency,[1],inactive
same,Potency,[2],inactive
NC1(C(=O)NC(CCO)c2ccc(Cl)cc2)CCN(c2ncnc3[nH]ccc23)CC1 (stereo not drawn),Potency,[1],inactive
same,Potency,[2],0.728 µM (active)
same,Potency,[3],1.3 µM (active)
C=C[C@@](C)(O)CC/C=C(\C)C(=O)O[C@@H]1[C@@H]2O[C@]2(C)[C@H]2[C@H](O[C@@H]3O[C@H](CO)[C@@H](O)[C@H](O)[C@H]3O)OC=C[C@@]12O,Potency,[1],inactive
same,Potency,[2],inactive
same,Potency,[3],inactive
C=C1C(=O)O[C@H]2[C@H]1CC/C(C)=C/CC[C@@]1(C)O[C@@H]21,Potency,[1],inactive
same,Potency,[2],25.8 µM (active)
C=C1C(=O)OC2CC(C)=C(C(C)CCCO)C(O)C12 (stereo not drawn),Potency,[1],inactive
same,Potency,[2],inactive
C[C@@]12CC[C@@H]3[C@@](CC[C@H]4[C@@]3(C)CCC[C@@]4(C)C(=O)O)(CC1=O)C2,Potency,[1],inactive
same,Potency,[2],inactive
CC(C(O)/C=C/C(C)(C)O)C1CCC2(C)C3C(=O)C=C4C(CCC(O)C4(C)C)C3(C)CCC12C (stereo not drawn),Potency,[1],inactive
same,Potency,[2],inactive
same,Potency,[3],inactive
CC(=O)OC[C@@]12C(=O)C[C@@H](C)[C@]3(C[C@@H](c4ccoc4)O[C@H]3OC(C)=O)[C@H]1CCC[C@]21CO1,Potency,[1],inactive
same,Potency,[2],12.6 µM (active)
CC1CCC2(C(=O)O)CCC3(C)C(=CCC4C5(C)CCC(O)C(C)(CO)C5CCC43C)C2C1(C)O (stereo not drawn),Potency,[1],inactive
same,Potency,[2],inactive
same,Potency,[3],inactive
C[C@@H]1CC[C@]2(C(=O)O[C@@H]3O[C@H](CO)[C@@H](O)[C@H](O)[C@H]3O)CC[C@]3(C)C(=CCC4[C@@]5(C)C[C@@H](O)[C@H](O)[C@](C)(C(=O)O)C5CC[C@]43C)[C@@H]2[C@]1(C)O (stereo partly drawn),Potency,[1],inactive
same,Potency,[2],inactive
same,Potency,[3],inactive
CC(O)CO[C@@H]1O[C@H](CO)[C@@H](O)[C@H](O)[C@H]1O (stereo partly drawn),Potency,[1],inactive
same,Potency,[2],inactive
same,Potency,[3],inactive
O=C(c1ccc(/C=C/c2n[nH]c3ccccc23)cc1)N1CCNCC1,Potency,[1],inactive
same,Potency,[2],649 nM (active) and 2.63 µM (active)
same,Potency,[3],515 nM (active) and 1.86 µM (active)
C[C@@]12C[C@]3(O)O[C@H](O1)[C@]1(COC(=O)c4ccccc4)[C@H]3C[C@@]12O[C@@H]1O[C@H](CO)[C@@H](O)[C@H](O)[C@H]1O,Potency,[1],inactive
same,Potency,[2],inactive
same,Potency,[3],inactive
O=C1Nc2ccccc2C(O)(c2ccccc2)C1O (stereo not drawn),Potency,[1],inactive
same,Potency,[2],inactive
same,Potency,[3],inactive
COc1ccc(/C=C/C(=O)O[C@H]2[C@H](O[C@H]3[C@@H]4C=CO[C@@H](O[C@@H]5O[C@H](CO)[C@@H](O)[C@H](O)[C@H]5O)[C@@H]4[C@@]4(CO)O[C@@H]34)O[C@@H](C)[C@H](O)[C@H]2OC(C)=O)cc1,Potency,[1],inactive
same,Potency,[2],inactive
same,Potency,[3],inactive
C/C(=C\CCC1(C)C2CCC(C2)C1(C)O)C(=O)O (stereo not drawn),Potency,[1],inactive
same,Potency,[2],inactive
same,Potency,[3],inactive
CC(=O)N[C@H](Cc1ccc2ccccc2c1)C(=O)N[C@H](Cc1ccc(Cl)cc1)C(=O)N[C@H](Cc1cccnc1)C(=O)N[C@@H](CO)C(=O)N[C@@H](Cc1ccc(O)cc1)C(=O)N[C@H](CCCNC(N)=O)C(=O)N[C@@H](CC(C)C)C(=O)N[C@@H](CCCN=C(N)N)C(=O)N1CCC[C@H]1C(=O)N[C@H](C)C(N)=O (Ac-[d2Nal][dPhe(4-Cl)][d3Pal]SY[dCit]LRP[dA]-NH2),Potency,[1],inactive
same,Potency,[2],inactive
same,Potency,[3],inactive
CC1CC(O)/C=C/C(O)C(O)CC(=O)Cc2c(Cl)c(O)cc(O)c2C(=O)O1 (stereo not drawn),Potency,[1],inactive
same,Potency,[2],inactive
same,Potency,[3],inactive
CC1=C(COC2OC(CO)C(O)C(O)C2O)C(C(CO)C(=O)O)CC1 (stereo not drawn),Potency,[1],inactive
same,Potency,[2],inactive
same,Potency,[3],inactive
COc1cc(O)cc(C)c1C(=O)OC1C(CO)OC(OC2C(O)C(O)C(O)C(O)C2O)C(O)C1O (stereo not drawn),Potency,[1],inactive
same,Potency,[2],inactive
same,Potency,[3],inactive
CCOC(=O)C(CCc1ccccc1)NC1CSC(c2cccs2)CN(CC(=O)O)C1=O (stereo not drawn),Potency,[1],inactive
same,Potency,[2],inactive
same,Potency,[3],inactive
CC1NC(=O)CCCNC(=O)C(Cc2c[nH]c3ccccc23)NC(=O)C(C)NC(=O)C(C(C)C)NC(=O)C(C(C)c2ccccc2)NC(=O)C(C(C)C)NC1=O (stereo not drawn) (cyclo([GABA]AV[ξPhe(βξ-Me)]VAW); configuration not given here),Potency,[1],inactive
same,Potency,[2],inactive
same,Potency,[3],inactive
O=C(OC[C@H]1O[C@H](O[C@]2(CO)O[C@H](CO)[C@@H](O)[C@@H]2O)[C@H](O)[C@@H](O)[C@@H]1O)c1ccccc1,Potency,[1],inactive
same,Potency,[2],inactive
same,Potency,[3],inactive
CC1=CC(=O)CC(C)(C)[C@H]1/C=C/C(CO)O[C@@H]1O[C@H](CO)[C@@H](O)[C@H](O)[C@H]1O (stereo partly drawn),Potency,[1],inactive
same,Potency,[2],inactive
same,Potency,[3],inactive
COc1ncc(Nc2ncc([C@@H](C)N3CCN(S(C)(=O)=O)CC3)cc2-c2nc(C)nc(N)n2)cc1F,Potency,[1],inactive
same,Potency,[2],0.0052 µM (active)
same,Potency,[3],0.0205 µM (active)
COC(=O)c1c(C)cc(OC(=O)c2c(C)cc(OC)cc2OC)cc1O[C@@H]1O[C@H](CO)[C@@H](O)[C@H](O)[C@H]1O,Potency,[1],inactive
same,Potency,[2],inactive
same,Potency,[3],inactive
NC(=O)[C@H](O[C@@H]1O[C@H](CO)[C@@H](O)[C@H](O)[C@H]1O)c1ccccc1,Potency,[1],inactive
same,Potency,[2],inactive
same,Potency,[3],inactive
OC[C@H]1O[C@@H](Oc2ccccc2)[C@H](O)[C@@H](O)[C@@H]1O,Potency,[1],inactive
same,Potency,[2],inactive
same,Potency,[3],inactive
CC1CCC2(C(=O)O)CCC3(C)C(=CCC4C5(C)CCC(OC(=O)/C=C/c6ccccc6)C(C)(C)C5CCC43C)C2C1C (stereo not drawn),Potency,[1],inactive
same,Potency,[2],inactive
same,Potency,[3],inactive
C=C1C(O)C(O)C2(CC3C(C)=CCC4C(C)(CO)CCCC34C)OC2C1O (stereo not drawn),Potency,[1],inactive
same,Potency,[2],inactive
same,Potency,[3],inactive
CC(C)CC1OC(=O)C2CCCN2C(=O)CCNC(=O)C(Cc2ccccc2)NC(=O)C(C(C)C)N(C)C(=O)C(C(C)C)N(C)C1=O (stereo not drawn) (cyclo([ξLac(3-iPr)][NMeV][NMeV]F[βAla]P); configuration not given here),Potency,[1],inactive
same,Potency,[2],inactive
same,Potency,[3],inactive
